From PubChem BioAssay (NCI)
This is part of a sample that, as a whole, favours compounds with a hit. Of some 83,000 tested, about 20% had one in any assay.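 Method: cells in 96-well plates; compound added at one concentration; 48 h incubation; percent growth measured; values under 10 scored active.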 Unmarked numbers belong to inactive results. Active and inactive are the calls of the source.

Columns and labels:
Assay in all cases: NCI-60 one-dose screen, 48 h (100 = growth as untreated, 0 = no growth, -100 = all killed)
Conditions in all cases: 10 µM unless noted
[1] = test system: NCI-H23 lung
[2] = test system: NCI-H226 lung
[3] = test system: NCI-H322M lung
[4] = test system: HOP-62 NSCLC
[5] = test system: NCI-H460 lung
[6] = test system: HOP-92 NSCLC
[7] = test system: NCI-H522 lung
[8] = test system: A549/ATCC NSCLC
[9] = test system: 786-0 renal
[10] = test system: COLO 205 colon
[11] = test system: DU-145 prostate
[12] = test system: K-562 leukemia
[13] = test system: MALME-3M melanoma
[14] = test system: MDA-MB-231 breast
[15] = test system: RXF 393 renal
[16] = test system: SF-268 CNS
[17] = test system: SF-295 CNS
[18] = test system: SF-539 CNS
[19] = test system: UACC-257 melanoma
[20] = test system: M14 melanoma

| SMILES | growth [1] | growth [2] | growth [3] | growth [4] | growth [5] | growth [6] | growth [7] | growth [8] | growth [9] | growth [10] | growth [11] | growth [12] | growth [13] | growth [14] | growth [15] | growth [16] | growth [17] | growth [18] | growth [19] | growth [20] |
| --- | --- | --- | --- | --- | --- | --- | --- | --- | --- | --- | --- | --- | --- | --- | --- | --- | --- | --- | --- | --- |
| CC(=O)N(N=Nc1ccccc1)c1cccc2ccccc12 | 86.9% | 92.5% | 94.3% | 90.5% | 55.7% | 96.5% | 75.1% | 97.4% | 97.6% | 91.9% | 9.87% (active) | 89.5% | 128% | 78.2% | 89.6% | 92.8% | 68.2% | 111% | 103% | 90.9% |
| CS(=O)(=O)Nc1cc(-c2ccc3ncnc(Nc4c(Cl)ccc5c4OCO5)c3c2)cnc1Cl | 0.217% (active) | 12.7% | -39% (active) | 9.21% (active) | 7.13% (active) | -10.5% (active) | -13.8% (active) | -13.7% (active) | 0.785% (active) | -45% (active) | 6.12% (active) | 13.6% | -29% (active) | 1.01% (active) | -45.8% (active) | -21.5% (active) | -29.8% (active) | -36.9% (active) | -3.47% (active) | -9.85% (active) |
| COCCn1cc(-c2nc(-c3cc4cccnc4n3CCOC)cs2)c2cc(OC)ccc21 | 61.5% | 63.1% | 39.5% | 74.7% | 40.2% | 47.1% | 16.7% | 46% | 58.5% | 44.3% | 72.4% | 0.391% (active) | 119% | 23.7% | 66.3% | 74.2% | 74.2% | 62.6% | 94.7% | 69.4% |
| CCCCCOc1ccc(C(=O)/C(Br)=C/C(=O)O)cc1 | 91.9% | 106% | 104% | 214% | 103% | 99.2% | 89.2% | 104% | 98.8% | 105% | 106% | 60.1% | 130% | 109% | 95.2% | 97.5% | 112% | 100% | 106% | 56.8% |
| CC(C)N1CN2C(=S)NC3C2N(C1)C(=S)N3C (stereo not given) | 102% | 100% | 104% | 103% | 105% | 101% | 90.2% | 90.8% | 99.3% | 120% | 104% | 102% | 105% | 110% | 105% | 96% | 98% | 109% | 95% | 105% |
| O=[N+]([O-])C1C(c2ccccc2)C12c1ccccc1-c1ccccc12 (stereo not given) | 7.97% (active) | 15% | 29.3% | 34.2% | -14.3% (active) | -3.91% (active) | -13.8% (active) | 8.59% (active) | 4.98% (active) | 14.9% | -36.8% (active) | -12.5% (active) | 59.4% | 6.89% (active) | -21.8% (active) | 29.3% | -23.1% (active) | -12.2% (active) | 40.9% | -10.2% (active) |
| C=CCn1c(SCC(=O)Nc2ccc(C(=O)/C=C/c3cc4cc(OC)ccc4nc3Cl)cc2)nnc1-c1ccc(Br)cc1 | 78% | 89.4% | 81.9% | 99.3% | 88.4% | 70.1% | 52.9% | 70.7% | 80.9% | 112% | 86.1% | 46.3% | 92.5% | 80.5% | 83.2% | 76% | 92.1% | 89.5% | 79.8% | 90.1% |
| O=C(O)CNC1=C(Cl)C(=O)c2ccccc2C1=O | 88% | 109% | 103% | 95.4% | 102% | 74.1% | 78.8% | 96.6% | 101% | 113% | 112% | 93.4% | 118% | 83% | 128% | 103% | 92.1% | 123% | 91.1% | 98.3% |
| CCCCCCCCCCCCCCCC(N)c1ccccc1 (stereo not given) | -24.4% (active) | 87.6% | 92.9% | -33.9% (active) | -66.8% (active) | 31.4% | 63.5% | 31.9% | 1.55% (active) | -57.8% (active) | -62.9% (active) | 0.445% (active) | 79.5% | -71.9% (active) | -89.4% (active) | -38.9% (active) | -49.5% (active) | 88.4% | 82.6% | 3.85% (active) |
| O=C1C(Cl)=C(Nc2ccc(O)cc2)C(=O)N1Cc1ccc(Cl)cc1 | 85.2% | 84.5% | 77% | 84.2% | 78.9% | 69.7% | 51.9% | 71.6% | 70.6% | 35.8% | 90.2% | 11.9% | 76.2% | 74.1% | 64.3% | 57.5% | 97.4% | 65% | 70% | 24.2% |
| COc1ccc2nc(NC(=O)CSc3nnc4n3S(=O)(=O)c3ccccc3N4C)sc2c1 | 94.9% | 103% | 102% | 97.9% | 112% | 90.5% | 70.9% | 77.9% | 103% | 138% | 115% | 91.2% | 120% | 94.5% | -29.4% (active) | 95.8% | 127% | 106% | 82.4% | 101% |
| Cc1ccc2c(n1)C(=O)c1[nH]c3ccccc3c1C2=O | -33.8% (active) | 55.7% | 31.8% | 39.5% | -50.6% (active) | 78% | 59.7% | -14.4% (active) | 78.1% | 23.9% | -86.1% (active) | 44.9% | -80.4% (active) | 32.1% | 62.7% | 66.3% | 0.15% (active) | 43% | 13.7% | -39.9% (active) |
| O=C(CI)NC1Oc2ccccc2-c2oc(=O)c(-c3ccccc3)cc21 (stereo not given) | -55.7% (active) | -43.3% (active) | 105% | -3.99% (active) | 0.996% (active) | -72.4% (active) | -75.6% (active) | 94.7% | -79.3% (active) | -53.5% (active) | -93.8% (active) | -13% (active) | -77.1% (active) | -68.8% (active) | -89.4% (active) | -72.2% (active) | 87.4% | -89.5% (active) | 77.3% | -39.8% (active) |
| C[C@]12C=CC(=O)C=C1CCC1C2[C@@H](O)C[C@@]2(C)C1CC[C@]2(O)C(=O)COC(=O)CCC(=O)O (stereo not given in full) | 106% | 84.6% | 106% | 121% | 103% | 87.1% | 103% | 71.3% | 102% | 124% | 107% | 104% | 94.8% | 94.7% | 126% | 105% | 116% | 96.8% | 99.3% | 106% |
| Cn1c(O)c(C=NCCN=Cc2c(O)n(C)c(=O)n(C)c2=O)c(=O)n(C)c1=O | 97% | 92.3% | 89.3% | 90.7% | 107% | 86.2% | 105% | 100% | 113% | 101% | 110% | 34.5% | 90.4% | 101% | 111% | 105% | 101% | 93.9% | 101% | 102% |
